SSB-PriA inh: K. pneumoniae PriA-SSBct interaction inhibition; AlphaScreen SSBct-PriA binding, biotinylated peptide; inhibition, % at 33 µM; actives 0.6% (n = 430,000); AID 1272365; in the data active = inhibition mostly above about 37%, no sharp cut-off; inactive = mostly below about 20%;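 note: plate controls were negative control peptide for no effect and reference peptide for full effect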
Autofluor counter: compound fluorescence in toxin protease inhibitor counterscreen | compound autofluorescence counterscreen, microsphere flow cytometry; active compounds read high | fluorescence intensity (test concentration not listed) | actives 3.1% (n = 360,000); in the data active = fluorescence intensity above about 16000; inconclusive = no clear call, values can overlap the other calls
Anthrax LF prot: blocks Bacillus anthracis lethal factor protease. P15917. multiplex microsphere protease cleavage assay, LF. inhibition, % at 10 µM. actives 0.12% (n = 360,000). AID 588501; note: plate controls were buffer without enzyme for full effect and enzyme alone for no effect
BoNT A protease: blocks Botulinum neurotoxin A light chain protease | actives 0.17% (n = 360,000) | multiplex microsphere protease substrate cleavage, flow cytometry | inhibition, % at 10 µM; note: plate controls were buffer without enzyme for full effect and enzyme alone for no effect
BoNT-F LC inh: BoNT F light chain protease inhibition; Multiplex microsphere protease cleavage assay, flow cytometry; inhibition, % at 10 µM; actives 0.22% (n = 360,000); AID 588497; in the data active = inhibition above about 35%, passing the limit was not always enough; inconclusive = no clear call, values can overlap the other calls; note: plate controls were buffer without enzyme for full effect and enzyme alone for no effect
* = called active by the depositor; ? = inconclusive; nt = not tested or not shown. A selection: hits, their analogues and other compounds. The true share with any hit is near 3.1%. Cut-off read from the data, not from the text of the source, unless noted: active = inhibition above about 30%; inconclusive = no clear call, values can overlap the other calls; inactive = below that.

SMILES	SSB-PriA inh	Autofluor counter	Anthrax LF prot	BoNT A protease	BoNT-F LC inh
O=C(Oc1c(Cl)cc(Cl)c2cccnc12)N1CCCCC1	-11.0	21476*	-0.8	?	-7.8
O=C1CC(c2ccco2)CC(O)=C1C=Nc1ccc(Br)cc1 (stereo unspecified)	-9.5	4173	-3.5	0.1	-7.1
Cc1cc(C(=O)CSc2nc3ccc(Cl)cc3[nH]2)c(C)n1C	-10.1	23487*	-9.2	-2.7	-3.7
COc1ccc(OC)c(S(=O)(=O)NCCn2ccnc2-c2ncccn2)c1	91.0*	nt	nt	nt	nt
CCOC(=O)N1CCN(C(=O)c2ccc(CS(=O)(=O)c3c(Cl)cccc3Cl)o2)CC1	0.6	4242	-13.4	-1.4	-6.3
CCOc1ccc(C(=O)Nc2cccc(C(=O)O)c2C)cc1Cl	-5.3	2536	1.0	-0.9	-8.8
O=C(CCC(=O)OCC(F)(F)C(F)F)Nc1ccc(F)cc1F	-8.8	2481	-1.5	0.4	2.3
Cc1nc2ccc3nc(NC(=O)Cc4ccc(F)cc4)sc3c2s1	1.0	nt	nt	nt	nt
Cn1ccc(C(=O)N(CCN2CCOCC2)c2nc3c(F)cc(F)cc3s2)n1	4.0	nt	nt	nt	nt
Cc1cccc(C)c1NC(=O)Cn1c(=O)n(CCCC(=O)NCc2ccco2)c(=O)c2sccc21	-1.1	22217*	0.0	-6.5	-7.4
O=C(CSc1nnc(NC2CCCCC2)s1)Nc1ccc(N2CCOCC2)cc1	-2.2	22057*	0.9	1.1	2.0
CC(C)NC(=O)Cn1c(-c2ccccn2)nc2ccccc21	0.0	nt	nt	nt	nt
O=c1c2cc(-c3ccccc3)nn2cnn1Cc1cccc(C(F)(F)F)c1	-5.0	nt	nt	nt	nt
CCCNc1nc(SC)nc2c1cnn2CCNC(=O)c1ccccc1C(F)(F)F	0.0	nt	nt	nt	nt
Cc1ccn(-c2ccc([N+](=O)[O-])cc2)n1	-10.1	20585*	-2.3	0.2	-0.9
CCOC(=O)c1c(-c2ccccc2)oc2ccc(OCC)cc12	-17.6	2673	-1.5	-0.6	-5.7
COc1ccc(N2C(=O)c3ccccc3NC23CCC(C)CC3)cc1 (stereo unspecified)	-11.0	22907*	0.2	0.2	-1.0
CCOC(=O)CSc1nc2cc(C(=O)N3CCC(C(N)=O)CC3)ccc2c(=O)n1-c1ccccc1	-9.0	21305*	1.5	4.8	4.1
CCCCCC(=O)c1ccc(O)c2ncccc12	129.5*	nt	nt	nt	nt
CN1CCN(C2=C(Cl)C(=O)c3ccccc3C2=O)CC1	16.4	3199	-30.2	-0.2	-43.3
CC(=O)Nc1sc2c(c1C#N)CCCCC2	-4.4	23128*	-8.9	?	-6.4
COC(=O)c1cccc2nc3c(C(C)O)cccc3nc12 (stereo unspecified)	41.5*	4165	-4.3	1.9	-1.4
COc1cc(CNc2ccc(C(=O)O)cc2)cc(Br)c1OCC(=O)NC(C)(C)C	-5.5	1996	-3.3	-0.7	-11.6
O=C(CCN1CCN(Cc2ccccc2)CC1)Nc1ccc(OCc2ccccc2)cc1	-5.5	17367*	-3.9	-2.1	-4.4
O=[N+]([O-])c1cccnc1N1CCOCC1	-8.4	19529*	4.7	?	8.5
SMILES	SSB-PriA inh	Autofluor counter	Anthrax LF prot	BoNT A protease	BoNT-F LC inh
COc1ccc(OCc2n[nH]c(=S)o2)cc1	-0.3	2782	1.3	0.0	-6.4
CC(=O)Nc1ccc(S(=O)(=O)NCCc2ccc(F)cc2)cc1	-25.9	19405*	-3.5	0.3	-3.9
O=C(NCC1(Sc2ccccc2)CCOCC1)c1ccc(Cl)s1	-2.0	nt	nt	nt	nt
Cc1ccc(C(=O)NCC2CCCO2)cc1 (stereo unspecified)	-23.0	nt	nt	nt	nt
O=c1c2cc(F)ccc2sn1-c1ccccc1	7.2	2963	4.4	34.9*	-3.5
Cc1ccc(NC(=O)N2CCC(C(=O)NCCC3=CCCCC3)CC2)cc1	-11.2	16684*	-3.4	-0.4	-3.2
CCOC(=O)c1ccccc1NC(=O)CN1C(=O)C[C@@H](c2ccc(OC)cc2)Sc2ccccc21	-7.0	nt	nt	nt	nt
Cc1cccc(C(=O)Nc2ccc(S(N)(=O)=O)cc2)c1	-6.0	nt	nt	nt	nt
COCCn1c(C(C)C)nc2sc3ccccc3c(=O)c2c1=O	-6.9	19469*	-8.2	?	5.7
CS(=O)(=O)c1ccc(C(=O)Nc2nnc(Cc3cccs3)o2)cc1	64.0*	nt	nt	nt	nt
Cc1cccc(CC(=O)NCCn2c(C)cc3ccccc32)c1	37.9	1493	-20.1	88.9*	-58.4
Cc1cccc(CSc2cccc3cccnc23)c1	94.5*	10237	3.5	-1.2	-8.6
O=C(COc1ccc2ccc(=O)oc2c1)Nc1ccc2c(c1)OCCO2	-13.8	21506*	2.1	-6.6	-10.7
CCCn1c(=O)c2c(N3CCN(C(=O)c4ccco4)CC3)c(C)cnc2n(C)c1=O	13.0	nt	nt	nt	nt

Source: PubChem BioAssay
